NTR1 agonist: agonists of human NTR1, primary screen, imaging, U2OS cells, beta-arrestin-GFP, high content | NTR1-U2OS beta-arrestin-GFP spot imaging, agonist mode | activation, % at 20 µM | AID 493036, 2011 | hit rate 0.17% among 330,000;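 active = activation at or above 40% of the spot to cytoplasm intensity ratio, with at least 20 cells analyzed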;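 note: 0% = DMSO without peptide and 100% = 100 nM NTR1 peptide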
Exocytosis inh: LAMP-1 surface exposure blockers, TALL-104 cells – cell-based, flow cytometry, MLPCN library, primary screen; TALL-104 LAMP-1 surface exposure; cells stimulated with thapsigargin and PMA; inhibition, % at 10 µM; hit rate 0.66% among 360,000; AID 651702, 2012;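 active = inhibition above about 55%, limit read from the data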
ABHD5 PLIN5 PPI: ABHD5-PLIN5 interaction inhibitors, primary screen, cell lysate, split luciferase complementation, luminescence. inhibition, % at 4 µM. Split G. princeps luciferase complementation, 4 h. hit rate 0.78% among 360,000. AID 602281, 2012. Perilipin-5 (Homo sapiens) + 1-acylglycerol-3-phosphate O-acyltransferase ABHD5 (Homo …;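 active = inhibition above the mean inhibition across every tested compound plus 3 SD, cut at about 22% in these data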;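 note: 0% = DMSO only wells and the 100% control is not disclosed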
Beta2AR agonist: beta2AR agonists driving receptor internalization, primary screen, cell-based, FAP fluorogen, flow cytometry; hit rate 0.43% among 340,000; Beta-2 adrenergic receptor (Homo sapiens), P07550; Am2.2-beta2AR cells; AID 504454, 2011; response, % (no concentration beside the values);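 active = response above a set limit, near 3 SD of response in nonfluorescent compounds, cut at about 42% in these data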
m5-HT2A agonist: mouse Htr2a agonists via beta-arrestin recruitment, primary screen, cell-based, luminescence. 5-hydroxytryptamine receptor 2A (Mus musculus), P35363. CHO-K1 mHTR2A beta-arrestin complementation; percent of 30 µM serotonin response. activation, % at 7.6 µM. hit rate 0.66% among 360,000;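 active = activation above a run cutoff, the mean activation of all tested compounds plus 3 SD, cut at about 14% in these data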;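 note: 0% = plate median of compound wells and 100% = 30 µM serotonin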
Target sequence (P35363 whole entry, looked up): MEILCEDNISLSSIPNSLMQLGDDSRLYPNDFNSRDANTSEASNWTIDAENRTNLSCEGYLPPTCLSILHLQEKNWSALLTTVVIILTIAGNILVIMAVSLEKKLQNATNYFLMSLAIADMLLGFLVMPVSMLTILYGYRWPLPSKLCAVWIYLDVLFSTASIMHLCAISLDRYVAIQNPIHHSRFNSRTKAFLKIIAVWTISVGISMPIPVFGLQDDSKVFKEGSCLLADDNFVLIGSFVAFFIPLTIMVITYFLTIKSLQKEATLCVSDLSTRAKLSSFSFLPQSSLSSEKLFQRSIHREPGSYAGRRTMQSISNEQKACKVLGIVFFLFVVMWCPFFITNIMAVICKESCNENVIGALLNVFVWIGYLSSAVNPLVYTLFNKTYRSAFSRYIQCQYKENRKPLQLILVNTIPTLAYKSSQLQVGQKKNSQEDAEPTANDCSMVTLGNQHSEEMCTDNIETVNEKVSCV
MOR ag counter: OPRM1 agonists via beta-arrestin recruitment, confirmation, counter-screen for mouse HTR2A agonist project, cell-based, luminescence, single concentration; shares compounds with m5-HT2A agonist; U2OS OPRM1 beta-arrestin PathHunter; DMSO 0%, DAMGO 9.3 µM 100%; activation, % at 9.3 µM; hit rate 5.3% among 2,300; AID 624380, 2012;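 active = mean activation above the mean of DMSO-only wells plus 3 SD, cut at about 0.5% in these data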
HTR2A ag conf: mouse HTR2A agonists, beta-arrestin recruitment, confirmation, cell-based, luminescence, CHO-K1 PathHunter, triplicate; hit rate 19% among 2,300; shares compounds with m5-HT2A agonist; AID 624381, 2012; activation, % at 7.6 µM; DMSO 0%, 30 µM serotonin 100%;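 active = mean activation across triplicates above the hit threshold derived in the original primary screen, cut at about 15% in these data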
* marks the source's active call; other numbers are inactive results; ? = inconclusive; . = no result given. In the library only some 2.3% were active in any assay of this set; here they are far more common.

SMILES | NTR1 agonist | Exocytosis inh | ABHD5 PLIN5 PPI | Beta2AR agonist | m5-HT2A agonist | MOR ag counter | HTR2A ag conf
Oc1ccccc1-c1nc(NCC2CCCO2)c2ccccc2n1 (configuration not stated) | -1.4 | 0.5 | 11.7 | 3.5 | -0.9 | . | .
CC(=O)Nc1ccc(S(=O)(=O)N2CCN=C2SCc2ccccc2C)cc1 | 0.2 | -1.1 | 12.9 | -6.9 | -12.5 | . | .
Cc1ccc(N(CC(=O)NC2CCCC2)C(=O)c2c(C)noc2C)cc1C | 0.7 | 2.9 | 1.8 | -8.9 | 15.0* | -0.3 | -1.3
COc1ccc(-c2csc(NC(=O)Nc3ccccc3)n2)cc1 | -0.6 | ? | -7.6 | 21.9 | 18.9* | -0.2 | 6.9
O=C1CC(c2ccccc2)=NN1c1ccccc1 | . | 25.2 | -4.0 | 15.0 | 14.8* | -0.6 | -1.9
Cc1cc(-c2ccc(S(=O)(=O)N3CCN(C)CC3)s2)on1 | 0.0 | -1.0 | 1.5 | -7.1 | 2.4 | . | .
Cc1cc(N/N=C/c2ccc(O)c(C)c2O)nc(-c2ccccc2O)n1 | . | 80.4* | 2.2 | 23.6 | 20.1* | 0.5 | 64.6*
C=CCN1CCc2c(cc(O)c(O)c2Br)[C@@H](c2ccccc2)C1 | 4.8 | 1.4 | -3.9 | 8.5 | 61.2* | 0.1 | 141.0*
CN(C)C(=O)c1snnc1-c1ccccc1 | 0.6 | 3.4 | 0.7 | -1.1 | 17.5* | -0.5 | -2.3
COc1ccc(NC(=O)CCNS(=O)(=O)c2ccc3[nH]c(=O)oc3c2)cc1Cl | 0.3 | 1.7 | -4.7 | 2.2 | 21.6* | -0.3 | 3.1
CN(C)CCNC(=O)c1cc2ccccc2oc1=O | -1.8 | -0.3 | -7.8 | -17.6 | 15.6* | -0.5 | -2.9
COc1ccc(N(C(=O)c2snc(C(N)=O)c2N)C(C(=O)NC2CCCCC2)c2ccc(C)o2)c(OC)c1 (configuration not stated) | 2.7 | 18.7 | 1.7 | 11.5 | 0.5 | . | .
COc1ccc(NC(=O)c2cccc([N+](=O)[O-])c2)cc1 | -0.3 | -2.6 | -1.0 | -13.0 | 0.7 | . | .
CN(C)c1ccc(/C=C2\CCC/C(=C\c3ccccc3)C2=O)cc1 | . | 9.1 | 5.4 | -9.5 | 2.6 | . | .
CC1C=CCC2C(=O)N(c3cccc(C(=O)NCc4ccccc4)c3)C(=O)C12 (configuration not stated) | -1.4 | -0.7 | 1.1 | 4.7 | -6.5 | . | .
COc1cc2c(cc1OC)CN(c1nc(CN3CCCC3)nc3sc(C)c(C)c13)CC2 | 0.4 | -0.6 | 0.9 | 13.2 | 35.3* | -0.8 | 31.8*
O=C(NNc1ccc(Cl)cc1)c1c(F)cccc1Cl | 1.6 | -2.1 | 0.8 | -7.0 | 4.2 | . | .
Cc1cc(=O)c(C(=O)Nc2cccc(C(=O)NC3CC3)c2)nn1-c1ccccc1Cl | -1.4 | 0.7 | 12.7 | 3.5 | 14.5* | -0.5 | -0.4
O=C(O)c1cccc(S(=O)(=O)Nc2ccc3[nH]c(=O)[nH]c3c2)c1 | -1.2 | 1.5 | -1.1 | 0.6 | 4.0 | . | .
O=C(CC1CCCC1)N1CCN(S(=O)(=O)c2cccc(Br)c2)CC1 | . | 31.9 | -8.8 | . | -2.6 | . | .
COc1cc(C(=O)Nc2cccc(NC(=O)c3ccccc3)c2)cc(OC)c1OC | 2.9 | 18.9 | -13.5 | 7.0 | 5.4 | . | .
Cc1ccc(Cn2cccc2C2=NC(C)CO2)cc1 (configuration not stated) | 1.2 | -1.7 | -2.6 | 0.8 | 14.5* | -0.5 | -5.6
O=C(NN=Cc1ccc2c(c1)CCN2)c1cccs1 | . | -5.6 | -4.0 | . | -0.7 | . | .
COc1cccc(-n2cc(CNCc3cn(C)nc3-c3ccccc3F)cn2)c1 | 2.4 | 50.2 | -5.6 | 3.3 | 30.3* | -0.3 | 97.2*
O=S(=O)(NC1=NCCCCC1)c1cc(F)ccc1F | -1.2 | -1.4 | -3.7 | 4.7 | 22.4* | -0.7 | 2.3
SMILES | NTR1 agonist | Exocytosis inh | ABHD5 PLIN5 PPI | Beta2AR agonist | m5-HT2A agonist | MOR ag counter | HTR2A ag conf
O=C(C1CCCO1)N1CCN(S(=O)(=O)c2cc(C(F)(F)F)ccc2Cl)CC1 (configuration not stated) | 1.5 | -9.4 | 11.8 | -0.6 | 1.7 | . | .
CCOc1ccc(S(=O)(=O)N2CCC(C(=O)Nc3ccccc3N3CCCC3)CC2)cc1 | . | 3.6 | -12.8 | . | 1.0 | . | .
CNc1ccc(Br)cc(C(=O)/C=C/c2ccc3c(c2)OCO3)c1=O | 1.1 | 4.0 | 17.2 | 16.3 | 1.3 | . | .
Cc1ccc(S(=O)(=O)N(C)c2ccc(C(=O)NC3CCCCC3)cc2)cc1 | . | 1.2 | -4.8 | . | 2.5 | . | .
CCCC(=O)Nc1c(C(=O)OCC)[nH]c2ccccc12 | -0.4 | 2.4 | 0.2 | 12.7 | -3.8 | . | .
CCCN1CCN(C(=S)Nc2ccc(S(N)(=O)=O)cc2)CC1 | -0.1 | -2.4 | -1.0 | -1.8 | 15.5* | -0.5 | -0.7
CC(C)Cn1c(=O)c2ccccc2n2c(CCC(=O)NC3CCN(Cc4ccccc4)CC3)nnc12 | -0.6 | -2.2 | 7.8 | -16.5 | 19.4* | -0.6 | 6.3
CCn1c(SCC(=O)Nc2cc(C)on2)nnc1-c1ccc(S(=O)(=O)N2CCCC2)cc1 | -0.8 | -1.1 | 0.4 | -7.9 | 0.5 | . | .
C=C1C(=O)OC2C1C(OC(=O)C(C)=CC)CC(=C)C1C(O)C3OC3(C)C21O (configuration not stated) | . | -8.8 | 15.8 | 4.0 | 16.0* | 0.0 | 10.3
Cc1ccc(S(=O)(=O)N2CCCOC2CNC(=O)C(=O)NC2CCCCC2)cc1 (configuration not stated) | -1.2 | -1.3 | -2.3 | -1.3 | 3.5 | . | .
Cc1cc([N+](=O)[O-])c2[nH]c(C(=O)N/N=C/c3ccccc3C(=O)O)c(-c3ccccc3)c2c1 | . | 5.9 | 5.1 | 6.0 | 17.6* | -0.7 | -2.0
COc1ccc(NC(=O)C2CCCNC2)cc1OCC(C)C (configuration not stated) | 6.4 | 19.6 | -0.2 | -2.6 | 0.3 | . | .
Cc1nnc(N2CCCC(C(=O)NCc3cccc(F)c3)C2)c2nn(-c3ccccc3)c(C)c12 (configuration not stated) | 6.6 | 51.4 | 10.3 | -7.2 | -1.9 | . | .
CNc1cccnc1C=NNC(N)=S | . | -0.3 | 18.8 | 8.6 | 15.0* | -1.0 | -2.7
COc1cc(CNCCN2CCOCC2)ccc1OCc1ccc(Cl)cc1 | -0.6 | 16.4 | 9.7 | 7.2 | -5.2 | . | .

Screening results as filed in PubChem.
